Consider 30 compounds from PubChem BioAssay (EPA / NIEHS).

The source made the active and inactive calls. How the source made its calls: active means hit-call score of the fitted dose curve at least 0.9, where 1 is the maximum; inactive means score below 0.9.

E-selectin (Homo sapiens), sequence (P16581 whole entry, looked up): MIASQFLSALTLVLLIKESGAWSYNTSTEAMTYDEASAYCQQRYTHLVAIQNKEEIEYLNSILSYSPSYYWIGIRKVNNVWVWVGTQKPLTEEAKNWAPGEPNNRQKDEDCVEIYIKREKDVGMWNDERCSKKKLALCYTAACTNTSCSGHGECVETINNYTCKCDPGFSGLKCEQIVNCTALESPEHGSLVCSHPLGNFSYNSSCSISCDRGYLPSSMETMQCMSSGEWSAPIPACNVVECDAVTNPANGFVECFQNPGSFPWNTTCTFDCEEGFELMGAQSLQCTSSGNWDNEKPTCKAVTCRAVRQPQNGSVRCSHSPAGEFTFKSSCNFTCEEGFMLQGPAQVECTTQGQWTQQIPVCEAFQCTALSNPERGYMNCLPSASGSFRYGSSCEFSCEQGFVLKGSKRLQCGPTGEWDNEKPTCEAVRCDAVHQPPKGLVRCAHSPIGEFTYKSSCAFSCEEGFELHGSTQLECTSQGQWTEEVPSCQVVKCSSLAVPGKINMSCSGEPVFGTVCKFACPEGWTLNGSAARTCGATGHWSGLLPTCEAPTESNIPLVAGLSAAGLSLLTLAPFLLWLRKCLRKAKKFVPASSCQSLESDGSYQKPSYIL

Read-out in the first assay: Monocyte Chemoattractant Protein-1 (MCP1), CCL2 (gene 6347)
Briefly: BSK_SAg_MCP1: BioMAP Diversity Plus: SAg Assay for Monocyte Chemoattractant Protein-1 (MCP1) Biomarker Activity (AID 2283090). The note with it: primary human HUVEC with PBMC; actives raise or lower the signal. The procedure, abridged:
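MCP-1 levels in the endothelial–PBMC SAg co-culture were quantified by ELISA at 24 h post-dosing; both increases and decreases versus DMSO scored. Cytotoxicity monitored by SRB total protein in parallel cultures.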
As for `CS(=O)(=O)c1ccc([C@@H](C[C@H]2CCC(=O)C2)C(=O)Nc2cnccn2)cc1Cl`, the result was inactive.

For the compound `O=C(O)c1cccnc1`, the result was inactive.

Consider `CCc1cc(C2=C(C(=O)O)N(c3ccccc3C(F)(F)F)S(=O)(=O)c3ccccc32)cc2c1OCO2`, for which the outcome was inactive.

Take `CC(C)NCC(O)c1ccc(O)c(O)c1` (stereo not given): the outcome was inactive.

Regarding `Cc1cn([C@H]2C=C[C@@H](CO)O2)c(=O)[nH]c1=O`, the outcome was inactive.

As to `CCCCC(CC)COC(=O)CCCCCCCC(=O)OCC(CC)CCCC` (stereo not given), the outcome was inactive.

For `Cc1ccc(C(C)(C)C)c(O)c1`, the outcome was inactive.

On to `CCCCC(CC)CO` (stereo not given), for which the result was inactive.

`CC(N)=O`: the result was inactive.

Regarding `O=C1OC(c2ccc(O)cc2)(c2ccc(O)cc2)c2ccccc21`, the AC50 (in general, the concentration at which the activity in the assay is half-maximal) was 23 µM (active).

In the case of `CC(=O)CC(c1ccccc1)c1c(O)c2ccccc2oc1=O` (stereo not given), the result was inactive.

As to `Cc1cc(SC2=C(O)C[C@@](CCc3ccc(N)cc3)(C(C)C)OC2=O)c(C(C)(C)C)cc1CO`, the result was inactive.

As for `Oc1ccccc1O`, the result was inactive.

Take `CCc1nc(N)nc(N)c1-c1ccc(Cl)cc1`: the outcome was inactive.

Take `CCCCOC(=O)CCCCC(=O)OCCCC`: the outcome was inactive.

In the case of `O=NO`, the outcome was inactive.

Take `Cn1cnc2c1c(=O)[nH]c(=O)n2C`: the outcome was inactive.

`Cc1c(C)c2c(c(C)c1O)CCC(C)(COc1ccc(CC3SC(=O)NC3=O)cc1)O2` (stereo not given): the AC50 is 32.6 µM (active).

Regarding `CCCC(=O)O`, the result was inactive.

As to `O=C(O)c1[nH]n(-c2ccc(S(=O)(=O)O)cc2)c(=O)c1N=Nc1ccc(S(=O)(=O)O)cc1`, the result was inactive.

With `C=CCc1ccc(OC)c(OC)c1`, the outcome was inactive.

Take `OCC(O)CO`: the result was inactive.

For `CC(=O)O`, the outcome was inactive.

Consider `CCOCCOCCO`, for which the outcome was inactive.

On to `CC(C)c1cccc(C(C)C)c1NC(=O)NS(=O)(=O)c1cc(C(C)(C)O)co1`, for which the outcome was inactive.

Take `CCCCCCCC(=O)OC`: the result was inactive.

For `Nc1nc(Cl)nc2c1ncn2[C@H]1C[C@H](O)[C@@H](CO)O1`, the AC50 was 3.09 µM (active).

Consider `CCCCCCC(CCCCCCCCCCC(=O)OCC(COC(C)=O)OC(C)=O)OC(C)=O` (stereo not given), for which the outcome was inactive.

Take `c1ccc2occc2c1`: the outcome was inactive.

Take `CCCCc1nc2cccnc2n1Cc1ccc(-c2ccccc2-c2nnn[nH]2)cc1`: the result was inactive.

Read-out in a further assay: E-selectin (Homo sapiens) (UniProt P16581)
Briefly: BSK_SAg_Eselectin: BioMAP Diversity Plus: SAg Assay for Eselectin Biomarker Activity (AID 2283091). To be noted: primary human HUVEC with PBMC; actives raise or lower the signal. The procedure, abridged:
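Cell-surface E-selectin is read by ELISA at 24 h in the SAg co-culture of HUVEC and PBMC. Curves are fitted in both directions relative to DMSO. Parallel SRB total-protein staining tracks overt toxicity.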
As to `CS(=O)(=O)c1ccc([C@@H](C[C@H]2CCC(=O)C2)C(=O)Nc2cnccn2)cc1Cl`, the outcome was inactive.

In the case of `O=C(O)c1cccnc1`, the result was inactive.

As for `CCc1cc(C2=C(C(=O)O)N(c3ccccc3C(F)(F)F)S(=O)(=O)c3ccccc32)cc2c1OCO2`, the outcome was inactive.

Consider `CC(C)NCC(O)c1ccc(O)c(O)c1` (stereo not given), for which the result was inactive.

In the case of `Cc1cn([C@H]2C=C[C@@H](CO)O2)c(=O)[nH]c1=O`, the result was inactive.

For the compound `CCCCC(CC)COC(=O)CCCCCCCC(=O)OCC(CC)CCCC` (stereo not given), the outcome was inactive.

`Cc1ccc(C(C)(C)C)c(O)c1`: the result was inactive.

On to `CCCCC(CC)CO` (stereo not given), for which the outcome was inactive.

As to `CC(N)=O`, the result was inactive.

For `O=C1OC(c2ccc(O)cc2)(c2ccc(O)cc2)c2ccccc21`, the concentration at half-maximal activity (AC50) was 23.8 µM (active).

For `CC(=O)CC(c1ccccc1)c1c(O)c2ccccc2oc1=O` (stereo not given), the result was inactive.

Regarding `Cc1cc(SC2=C(O)C[C@@](CCc3ccc(N)cc3)(C(C)C)OC2=O)c(C(C)(C)C)cc1CO`, the outcome was inactive.

For the compound `Oc1ccccc1O`, the result was inactive.

Consider `CCc1nc(N)nc(N)c1-c1ccc(Cl)cc1`, for which the outcome was inactive.

For `CCCCOC(=O)CCCCC(=O)OCCCC`, the outcome was inactive.

In the case of `O=NO`, the result was inactive.

Regarding `Cn1cnc2c1c(=O)[nH]c(=O)n2C`, the result was inactive.

Consider `Cc1c(C)c2c(c(C)c1O)CCC(C)(COc1ccc(CC3SC(=O)NC3=O)cc1)O2` (stereo not given), for which the AC50 was 31.9 µM (active).

`CCCC(=O)O`: the outcome was inactive.

As to `O=C(O)c1[nH]n(-c2ccc(S(=O)(=O)O)cc2)c(=O)c1N=Nc1ccc(S(=O)(=O)O)cc1`, the result was inactive.

As to `C=CCc1ccc(OC)c(OC)c1`, the result was inactive.

Consider `OCC(O)CO`, for which the outcome was inactive.

In the case of `CC(=O)O`, the result was inactive.

With `CCOCCOCCO`, the result was inactive.

In the case of `CC(C)c1cccc(C(C)C)c1NC(=O)NS(=O)(=O)c1cc(C(C)(C)O)co1`, the result was inactive.

As to `CCCCCCCC(=O)OC`, the result was inactive.

For the compound `Nc1nc(Cl)nc2c1ncn2[C@H]1C[C@H](O)[C@@H](CO)O1`, the AC50 is 9.32 µM (active).

For the compound `CCCCCCC(CCCCCCCCCCC(=O)OCC(COC(C)=O)OC(C)=O)OC(C)=O` (stereo not given), the result was inactive.

As for `c1ccc2occc2c1`, the result was inactive.

As for `CCCCc1nc2cccnc2n1Cc1ccc(-c2ccccc2-c2nnn[nH]2)cc1`, the outcome was inactive.
